Reference: PubChem BioAssay
Values without a mark were called inactive. For some assays here: Entries with a potency or affinity are not part of this list. Activity calls are given as the source filed them.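 How the source made its calls, unless noted: active means thallium flux through the channel raised or lowered by more than 3 SD from vehicle-only wells, actives on both sides; inactive means the rest.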

Legend:
[1] = antimalarial activity against Dd2 strain (AID 2302;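 active means growth inhibition above 50% at the single 2 µM test dose, taken to imply half-maximal potency below 2 µM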;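 further: 0% = DMSO untreated growth and 100% = chloroquine plus artemisinin killed control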); details: P. falciparum Dd2 in RBCs, LDH growth readout, 72 h; at 2 µM; stronger effect = higher value
[2] = human hepatoma cell viability loss – ATP luminescence, cytotoxicity control for P. falciparum antimalarial project, primary screen (AID 2303;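 active means inhibition above 50%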;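 further: 0% = DMSO wells and 100% = digitonin-killed cells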); details: HepG2 viability, 24-48 h, at 10 µM, stronger effect = higher value
[3] = target: L-lactate dehydrogenase (Plasmodium falciparum (isolate CDC / Honduras)) (UniProt Q27743); assay: PfLDH activity inhibition – cell lysate, 3D7 strain, counter-screen for P. falciparum growth inhibition project (AID 2304; call rule not given here;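 further: 0% = vehicle and 100% = reference inhibitor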); details: P. falciparum 3D7 crude extract, LDH APAD/NBT absorbance; at 2 µM; stronger effect = higher value
[4] = inhibition of 3D7 malaria parasite growth – strain 3D7 (AID 2306; call rule not given here;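 further: 0% = DMSO wells and 100% = chloroquine plus artemisinin control wells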); details: P. falciparum 3D7 erythrocytic growth, LDH absorbance, 72 h; at 2 µM; stronger effect = higher value
[5] = target: Protein kinase 7 (PK7), Plasmodium falciparum 3D7 (PF3D7_0213400) (UniProt Q7YTF7); assay: inhibition of Plasmodium PK7 catalytic activity – biochemical, TCAMS antimalarial set, Kinase-Glo luminescence (AID 1159587; call rule not given here); details: recombinant PfPK7, Kinase-Glo ATP depletion luminescence
[6] = target: Calcium-dependent protein kinase 4 (Plasmodium falciparum (isolate 3D7)) (UniProt Q8IBS5); assay: PfCDPK4 kinase inhibitors, biochemical, TCAMS library (AID 1159588; cut-off not given, nearly all actives have IC50 up to about 0.91 µM); details: recombinant PfCDPK4, Kinase-Glo ATP depletion luminescence
F380Y = assay: BK channel mutant inhibitors and activators – cell-based, U2OS BacMam, thallium flux, beta subunits, selectivity assay, profiling panel (AID 1259406); details: U2OS BacMam BK variants, at 30 µM;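 further: initial slope of Thallos dye fluorescence rise after thallium is added; log ratio against the mean of 0.3% DMSO vehicle wells on the same plate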
F380Y/beta1 = assay: as above; details: U2OS BacMam BK variants, at 30 µM
F380Y/beta2Delta = assay: as above; details: U2OS BacMam BK variants, at 30 µM
F380Y/beta4 = assay: as above; details: U2OS BacMam BK variants, at 30 µM
[7] = target: Calcium-activated potassium channel subunit alpha-1 (Homo sapiens) + Leucine-rich repeat-containing protein 26 (Homo sapiens) (UniProt Q12791+Q2I0M4); assay: as above; details: U2OS BacMam BK variants, F380Y/Slo1WT/gamma1, at 30 µM
R275C = assay: as above; details: U2OS BacMam BK variants, at 30 µM
R275C/beta1 = assay: as above; details: U2OS BacMam BK variants, at 30 µM
R275C/beta2Delta = assay: as above; details: U2OS BacMam BK variants, at 30 µM
R275C/beta4 = assay: as above; details: U2OS BacMam BK variants, at 30 µM
R275C/Slo1WT/beta2 = assay: as above; details: U2OS BacMam BK variants, at 30 µM

Sequence of Calcium-activated potassium channel subunit alpha-1 (Homo sapiens) + Leucine-rich repeat-containing protein 26 (Homo sapiens) (Q2I0M4 whole entry, looked up, one chain of several): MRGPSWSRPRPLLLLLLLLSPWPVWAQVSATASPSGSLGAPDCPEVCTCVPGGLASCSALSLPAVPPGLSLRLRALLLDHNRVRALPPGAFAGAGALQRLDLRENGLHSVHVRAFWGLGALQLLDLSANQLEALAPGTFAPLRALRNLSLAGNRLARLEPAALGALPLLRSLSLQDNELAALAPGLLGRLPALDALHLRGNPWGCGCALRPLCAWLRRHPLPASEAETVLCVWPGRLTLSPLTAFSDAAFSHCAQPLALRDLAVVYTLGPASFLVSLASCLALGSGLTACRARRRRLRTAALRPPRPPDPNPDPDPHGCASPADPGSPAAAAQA
Sequence of Calcium-dependent protein kinase 4 (Plasmodium falciparum (isolate 3D7)) (Q8IBS5 whole entry, looked up): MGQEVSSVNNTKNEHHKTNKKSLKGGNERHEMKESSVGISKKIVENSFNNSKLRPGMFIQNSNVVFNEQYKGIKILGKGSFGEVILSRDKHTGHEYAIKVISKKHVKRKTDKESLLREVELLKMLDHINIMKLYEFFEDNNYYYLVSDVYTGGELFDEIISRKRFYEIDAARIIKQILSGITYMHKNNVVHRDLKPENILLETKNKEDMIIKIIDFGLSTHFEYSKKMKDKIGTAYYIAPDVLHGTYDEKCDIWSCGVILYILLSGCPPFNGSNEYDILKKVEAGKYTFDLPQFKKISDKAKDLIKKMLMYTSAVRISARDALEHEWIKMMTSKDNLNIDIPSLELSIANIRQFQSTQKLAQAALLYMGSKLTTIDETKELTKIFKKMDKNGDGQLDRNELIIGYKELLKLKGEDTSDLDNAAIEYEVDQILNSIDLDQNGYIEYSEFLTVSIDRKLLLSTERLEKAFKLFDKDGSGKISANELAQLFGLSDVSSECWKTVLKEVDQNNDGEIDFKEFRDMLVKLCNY
Sequence of L-lactate dehydrogenase (Plasmodium falciparum (isolate CDC / Honduras)) (Q27743 whole entry, looked up): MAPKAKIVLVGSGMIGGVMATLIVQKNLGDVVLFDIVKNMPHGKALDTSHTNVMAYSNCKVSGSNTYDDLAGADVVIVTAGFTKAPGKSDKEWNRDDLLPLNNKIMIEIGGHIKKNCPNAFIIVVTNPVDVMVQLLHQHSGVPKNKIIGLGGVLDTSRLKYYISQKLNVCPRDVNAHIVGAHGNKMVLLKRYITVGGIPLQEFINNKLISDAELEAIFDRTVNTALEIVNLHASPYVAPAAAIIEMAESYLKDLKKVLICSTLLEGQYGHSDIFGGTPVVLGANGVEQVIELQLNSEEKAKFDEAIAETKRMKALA
Sequence of Protein kinase 7 (PK7), Plasmodium falciparum 3D7 (PF3D7_0213400) (Q7YTF7 1-343): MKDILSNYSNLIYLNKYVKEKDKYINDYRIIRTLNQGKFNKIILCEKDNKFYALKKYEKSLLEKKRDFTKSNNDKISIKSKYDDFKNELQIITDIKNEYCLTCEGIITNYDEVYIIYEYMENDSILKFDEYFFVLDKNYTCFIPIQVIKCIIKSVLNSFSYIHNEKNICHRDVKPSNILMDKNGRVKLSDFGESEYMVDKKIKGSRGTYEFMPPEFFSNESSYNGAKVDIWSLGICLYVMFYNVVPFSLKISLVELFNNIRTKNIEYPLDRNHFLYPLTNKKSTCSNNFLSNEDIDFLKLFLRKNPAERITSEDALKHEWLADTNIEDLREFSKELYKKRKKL

| Structure (SMILES) | growth inhibition [1] | inhibition [2] | inhibition [3] [%] | growth inhibition [4] | outcome [5] | outcome [6] | log fold change Tl+ flux (F380Y) | log fold change Tl+ flux (F380Y/beta1) | log fold change Tl+ flux (F380Y/beta2Delta) | log fold change Tl+ flux (F380Y/beta4) | log fold change Tl+ flux [7] | log fold change Tl+ flux (R275C) | log fold change Tl+ flux (R275C/beta1) | log fold change Tl+ flux (R275C/beta2Delta) | log fold change Tl+ flux (R275C/beta4) | log fold change Tl+ flux (R275C/Slo1WT/beta2) |
| --- | --- | --- | --- | --- | --- | --- | --- | --- | --- | --- | --- | --- | --- | --- | --- | --- |
| CN1CCN(c2ccc(Nc3nccc(-c4cnn5ncccc45)n3)cc2Cl)CC1 | 92% (active) | 65% (active) | 0 | 95% (active) | inactive | inactive |  |  |  |  |  |  |  |  |  |  |
| Cc1nc2ccc(C(=O)O)cc2[nH]1 |  |  |  |  |  |  | 0.0381 | 0.0177 | 0.0131 | 0.0015 | 0.0154 | 0.0142 | 0.0541 | 0.0118 | -0.00127 | 0.0354 |
| COC(=O)c1cc(-c2nc(-c3ccc(Cl)cc3Cl)cs2)c(SC)s1 |  |  |  |  |  |  | -0.0122 | -0.00509 | 0.0439 | 0.00731 | 0.00703 | -0.00909 | -0.0387 | 0.0331 | -0.0197 | -0.00912 |
| CCOC(=O)c1cnn(C(=O)c2ccc(-n3c(C)ccc3C)cc2)c1N |  |  |  |  |  |  | -0.0269 | -0.0106 | -0.0157 | -0.067 | 0.00537 | -0.0135 | -0.0219 | 0.0233 | -0.00435 | 0.0525 |
| Cc1cccc(N=Cc2cc(Cl)cc(Cl)c2O)c1C |  |  |  |  |  |  | 0.049 | 0.0694 | 0.0737 | 0.0885 | 0.078 | 0.0221 | 0.0155 | 0.0671 | 0.00158 | -0.00626 |
| Oc1c(Cl)c(Cl)c(Cl)c2ccccc12 |  |  |  |  |  |  | 0.503 (active) | 0.627 (active) | 0.473 (active) | 0.484 (active) | 0.395 (active) | 0.519 (active) | 0.527 (active) | 0.304 (active) | 0.702 (active) | 0.141 (active) |
| CC(C)c1ccc(NC(=S)NC2CC3CC2C2C=CCC32)cc1 (stereo unspecified) |  |  |  |  |  |  | 0.00954 | -0.00688 | -0.0661 | -0.422 (active) | -0.206 (active) | -0.205 (active) | -0.152 (active) | -0.109 (active) | -0.11 (active) | -0.0657 |
| O=c1[nH]nc(N2CCSCC2)[nH]1 |  |  |  |  |  |  | 0.00841 | 0.0329 | -0.0177 | 0.0123 | -0.0239 | 0.0133 | 0.000508 | -0.00725 | 0.0241 | 0.014 |
| COc1ccc(CCNC(=O)c2ccccc2NC(=O)c2ccccc2C)cc1OC |  |  |  |  |  |  | -0.0118 | -0.0452 | -0.0544 | -0.615 (active) | -0.381 (active) | -1.01 (active) | -0.839 (active) | -0.31 (active) | -0.582 (active) | -0.267 (active) |
| Cc1nc(-c2ccc(C(F)(F)F)cc2)sc1CO |  |  |  |  |  |  | 0.0603 | 0.197 (active) | 0.0517 | 0.104 (active) | 0.156 (active) | 0.0174 | 0.0853 | 0.0843 (active) | 0.0953 (active) | 0.00529 |
| CC(C)(C)NC(=O)NCCO |  |  |  |  |  |  | 0.0116 | -0.0332 | 0.0577 | -0.013 | -0.0499 | -0.02 | 0.0132 | -0.014 | 0.00214 | -0.03 |
| Cc1cc(C)n2nc(Sc3ncccc3[N+](=O)[O-])nc2n1 |  |  |  |  |  |  | 0.0293 | -0.0122 | -0.0308 | 0.00857 | 0.0468 | 0.0175 | -0.025 | -0.00322 | 0.00925 | 0.0318 |
| CN(C)c1ccc(C=NNC(N)=S)c(Cl)c1 |  |  |  |  |  |  | 0.178 (active) | 0.329 (active) | 0.177 (active) | 0.174 (active) | -0.221 (active) | -0.509 (active) | -0.285 (active) | -0.0612 | -0.244 (active) | -0.154 (active) |
| Nc1ccc(Cl)cc1-c1nc2ccccc2[nH]1 |  |  |  |  |  |  | -0.0882 | -0.0427 | -0.0974 | -0.0939 (active) | -0.0918 | -0.0721 | -0.112 (active) | -0.0678 | -0.0366 | 0.00169 |
| Cc1onc(-c2c(Cl)cccc2Cl)c1C(=O)NOC(=O)c1cccs1 |  |  |  |  |  |  | 0.00334 | 0.0153 | 0.0189 | 0.0829 | -0.0657 | -0.0156 | 0.0266 | 0.0291 | 0.0618 | -0.0647 |
| Cc1cc(C)c(C(=O)O)c(CC(C)(C)C(=O)O)c1 |  |  |  |  |  |  | 0.000395 | 0.016 | -0.00135 | -0.0155 | 0.0359 | 0.0232 | -0.00597 | 0.00899 | -0.0125 | 0.0267 |
| O=C1c2ccccc2NC(c2cc(Cl)cc(Cl)c2O)N1Cc1cccnc1 (stereo unspecified) |  |  |  |  |  |  | 0.0629 | 0.0897 (active) | 0.0333 | 0.104 (active) | 0.0598 | 0.00967 | 0.0327 | 0.0578 | 0.0953 (active) | -0.0554 |
| COCc1cc(=O)[nH]c(SCC(=O)c2ccc(-c3ccccc3)cc2)n1 |  |  |  |  |  |  | 0.0542 | 0.0105 | 0.0138 | -0.000638 | 0.0335 | 0.0131 | -0.0427 | 0.032 | 0.0252 | -0.000518 |
| CCCCCCCCCCCC(=O)N1CC(=O)NC(=O)C1 |  |  |  |  |  |  | -0.0479 | -0.037 | -0.0133 | -0.0202 | 0.0655 | -0.0151 | -0.0193 | 0.0154 | -0.0342 | 0.0104 |
| CC(C)(C)NC(=S)NNc1c(Cl)cncc1Cl |  |  |  |  |  |  | -0.00302 | -0.0136 | -0.0137 | -0.0352 | -0.035 | 0.0328 | 0.0635 | 0.00425 | -0.00379 | 0.0133 |
| COc1ccccc1NC(=S)NNC(=O)CSc1ccccc1[N+](=O)[O-] |  |  |  |  |  |  | 0.0388 | 0.0156 | 0.0403 | 0.0916 | 0.0332 | -0.0193 | 0.0469 | 0.064 | 0.00382 | -0.0222 |
| CC(c1ccccc1)n1c(SCc2cc(=O)oc3cc(O)ccc23)n[nH]c1=O (stereo unspecified) |  |  |  |  |  |  | -0.0609 | 0.00559 | 0.0151 | 0.0558 | 0.0977 | 0.0366 | 0.0338 | 0.123 (active) | 0.102 (active) | -0.0189 |
| CS(=O)(=O)Nc1ccc(N2CCN(c3ccc(C(F)(F)F)cn3)CC2)nc1 |  |  |  |  |  |  | 0.0216 | 0.0253 | 0.0364 | 0.0379 | 0.0373 | 0.0255 | 0.0101 | 0.0279 | 0.0149 | 0.0171 |
| CCOC(=O)c1cc(CC)sc1NC(=O)C(Cl)(Cl)Cl |  |  |  |  |  |  | -0.00144 | 0.0314 | -0.028 | 0.0374 | 0.0144 | -0.0151 | -0.066 | 0.0214 | -0.00727 | -0.00449 |
| C1=CC=CC(C2C=CC=CC=C2)C=C1 |  |  |  |  |  |  | 0.0519 | 0.0343 | -0.0453 | 0.0315 | -0.0568 | -0.00176 | -0.00852 | -0.000831 | 0.0377 | -0.0164 |
| CCOC(=O)C(C#N)=CNc1ccccc1OC(F)(F)F |  |  |  |  |  |  | -0.00694 | -0.036 | 0.0178 | 0.027 | -0.0183 | -0.0335 | -0.00201 | -0.00638 | -0.0357 | -0.0488 |
| CCOC(=O)c1ccc(NC(=O)CCC(=O)O)cc1 |  |  |  |  |  |  | -0.0468 | -0.00176 | -0.0505 | 0.0259 | 0.0113 | -0.00978 | -0.00901 | -0.0108 | -0.0046 | 0.0242 |
